Assay outcomes from PubChem BioAssay.
pCIP destab – p/CIP-EGFP fusion destabilizers, primary screen, fluorescence, F442A cells | 16 h | Q05BA5 | decrease of EGFP signal, % at 10 µM | 290,000 compounds, 0.01% hits;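 active = EGFP signal decrease of at least 30% at 10 µM or well 3 SD below plate mean, unless failing retest; inactive = the rest, including hits failing retest or dose response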
PolyA inh – polyadenylation inhibitors in yeast reporter cells, primary screen, luminescence, S. cerevisiae; AID 1875, 2009; activity score, % at 12 µM; S. cerevisiae SKY197-pL101 polyadenylation reporter, beta-gal luminescence; efflux-impaired pdr1/pdr3 knockout yeast; score 100 = 6 SD above DMSO; 300,000 compounds, 0.02% hits;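 active = lowest replicate activity score at least 50, where 100 means six control SD above control mean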;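 note: yeast exposed to compound for 9 h at 30 °C; higher score means more reporter readthrough which indicates perturbed polyadenylation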
AHR activator – AHR activators, primary screen, cell-based, luminescence, luciferase reporter, human. AHR-responsive luciferase reporter cells. activation, % at 5 µM. 320,000 compounds, 2.5% hits. AID 2796, 2010; in the data active = activation above about 47%;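 note: 0% = vehicle wells and 100% = reference agonist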
HIF act – HIF pathway transcriptional activators, primary screen, cell-based, U2OS HRE-luciferase, luminescence | U2OS HRE-luciferase reporter; normalized: DMSO 0%, desferrioxamine 100% | activation, % at 7.5 µM (by protocol) | 300,000 compounds, 0.32% hits;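 active = mean activation of at least 10% of the iron chelator positive control signal, with at least half of replicates also reaching 10%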
Platelet DG rel – inhibitors of platelet dense granule secretion, primary screen, cell-based, MLPCN, human platelets; human platelet-rich plasma, SFLLRN dense granule ATP release, luminescence; inhibition, %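 (compounds screened at 7.5 µM in platelet-rich plasma)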; 300,000 compounds, 0.22% hits; AID 1663, 2009;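 active = mean replicate score, as percent of positive control, at or above 50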
* = called active by the depositor; ? = inconclusive; / = no result shown. The list is not random: actives were taken first. Their share in the collection is about 2.8%.

SMILES	pCIP destab	PolyA inh	AHR activator	HIF act	Platelet DG rel
COc1ccc(Nc2nc(C(=O)NCCCN3CCOCC3)cs2)cc1	1	22	4	0	3
COc1ccc(CC(=O)Nc2cccc(C(=O)Nc3cccc(C)c3)c2)cc1	-7	-13	-5	2	0
Cc1ccc2[nH]c3c(=O)n(CC(=O)NCCCN(C)Cc4ccccc4)ncc3c2c1	-6	23	2	66*	-11
Cc1ccc2c(c1)cc(C(=O)NCc1ccccc1)n2C	-13	-22	8	23*	-4
COc1ccc(-c2nc3ccccc3s2)cc1NC(C)=O	-1	3	57*	2	0
Cc1sc2nc(CSc3nc4ccccc4s3)[nH]c(=O)c2c1C	11	14	14	1	0
Cn1c(=O)c2c(SCc3cccnc3)nc(C3CC3)nc2n(C)c1=O	-16	19	75*	0	21
Cc1ccc(-c2n[nH]c(=S)n2/N=C/c2cccs2)cc1	4	2	55*	0	-3
CC(NS(=O)(=O)c1ccc2c(c1)oc(=O)n2C)c1ccccc1 (centres undefined)	-2	-6	7	0	-25
Cc1cccc(NC(=O)CNC(=O)c2ccc3c(c2)OCO3)n1	/	-1	50*	0	23
CNC(=O)/C(C#N)=C/c1c(N2CCN(c3ccc(OC)cc3)CC2)nc2c(C)cccn2c1=O	-10	11	55*	0	6
OCCOCCn1c(CCNc2nc(-c3ccc(Cl)cc3)cs2)nc2cc(Cl)c(Cl)cc21	/	-19	59*	2	-5
c1ccc(-c2noc(-c3ccc4ccccc4c3)n2)nc1	-6	-20	-18	-2	25
COc1ccccc1OCCn1cc(/C=N/NC(N)=S)c2ccccc21	8	-18	69*	0	-8
CN(C)c1ccc(-c2nn3c(C4CCCCC4)nnc3s2)cc1	-7	-14	6	0	2
Clc1ccc(-c2nnc(-c3ccccc3)c(-c3ccccc3)n2)cc1	0	-2	0	-1	-13
COc1ccccc1N1CCN(S(=O)(=O)c2cn(C)c(=O)n(C)c2=O)CC1	-11	-11	65*	0	4
Cc1cccc(C=Nc2ccccc2C(N)=O)c1	-2	4	8	2	-5
COc1ccc(N(CC(=O)Nc2ccc3c(c2)OCCO3)S(=O)(=O)c2c(C)nn(C)c2C)cc1	-11	9	2	0	3
COc1ccc(C(NC(=O)C(C)C)c2ccc3cccnc3c2O)cc1 (centres undefined)	-2	4	2	121*	-9
CC(OC(=O)C1=COCCO1)C(=O)Nc1ccccc1C#N (centres undefined)	-1	?	3	0	-22
COc1ccc(OC)c2c1sc(=NC(=O)c1ccco1)n2C	-11	-5	51*	0	-6
Fc1ccc(Nc2nc(-c3ccncc3)nc3ccccc23)cc1	-8	-16	52*	0	3
COc1cc(NC(=S)NC(=O)c2cccs2)ccc1NC(=O)C(C)C	-19	-16	30	2	4
Clc1nc2c(-c3ccccc3)nnn2c2ccccc12	-7	17	52*	0	5
SMILES	pCIP destab	PolyA inh	AHR activator	HIF act	Platelet DG rel
O=C(NCC1CCCO1)c1cc(-c2ccco2)nc2ccccc12 (centres undefined)	-11	5	19	0	0
COc1cc2c(cc1NC(=O)CSc1ccc(Cl)cc1)oc1ccccc12	-3	4	7	0	-6
CCOC(=O)CN(C(=O)COC(=O)C1=NNC(=O)CC1)c1ccc(F)cc1	/	/	-1	/	/
CCCn1nc2cc(C(=O)NCCc3cccs3)ccc2c1OCC	10	-6	26	3	10
COc1ccc(N=C2C(=O)N3c4c(cccc42)C(C)=CC3(C)C)cc1	-5	-10	4	2	31
O=C(COc1cccnc1[N+](=O)[O-])NCc1ccccc1	-2	11	4	-19	-5
CCOc1ccccc1NC(=O)c1cc(SC)ccc1Cl	-4	19	72*	2	-3
CCC(C)(CCNC(=O)Cc1ccccc1)c1ccccc1OC (centres undefined)	8	12	4	-9	0
Cc1c(Cl)cccc1Nc1nc(NCCO)c2ccccc2n1	-14	-1	57*	2	0
